Source: PubChem (National Center for Advancing Translational Sciences (NCATS))
Only some compounds are listed: those with a hit (about 6% of all), similar ones and a draw of the others.
D3 antag – blocks the human D3 dopamine receptor. max response, negative = inhibition, %. actives 2.5% (n = 360,000). P35462. D3R cells, DiscoveRx beta-arrestin luminescence, antagonist mode; active compounds read low. AID 652054; in the data active = max response below about -50%; note: % is set by controls: 0 for no effect and ±100 for the full control effect
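Cells expressing the human receptor were seeded at 1500 cells/well, incubated overnight at 37 degrees C in 5% CO2, then exposed to library compounds with dopamine controls for 90 minutes at 37 degrees C before luminescent detection.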
DRD3 agonist – activates the human D3 dopamine receptor; AID 652048; D3R DiscoveRx beta-arrestin cells, luminescence, 90 min; actives 0.58% (n = 410,000); P35462; max activation, %; in the data active = max activation above about 30%; note: 0% is about no effect
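Agonist-mode cell screen: cells plated at 1500/well and incubated overnight at 37 °C, then exposed to library compounds for 90 min at 37 °C. Detection reagent was added for 30–60 min at room temperature, and luminescence was read.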
D1 PAM – human D1 dopamine receptor positive modulation | P21728 | HEK293 TREx D1 cells, calcium flux, dopamine EC20 potentiation | potentiation, % at 10 µM | actives 0.036% (n = 360,000) | AID 504651; in the data active = potentiation above about 30%; note: 0% is about no effect
Target sequence (P21728 whole entry, looked up): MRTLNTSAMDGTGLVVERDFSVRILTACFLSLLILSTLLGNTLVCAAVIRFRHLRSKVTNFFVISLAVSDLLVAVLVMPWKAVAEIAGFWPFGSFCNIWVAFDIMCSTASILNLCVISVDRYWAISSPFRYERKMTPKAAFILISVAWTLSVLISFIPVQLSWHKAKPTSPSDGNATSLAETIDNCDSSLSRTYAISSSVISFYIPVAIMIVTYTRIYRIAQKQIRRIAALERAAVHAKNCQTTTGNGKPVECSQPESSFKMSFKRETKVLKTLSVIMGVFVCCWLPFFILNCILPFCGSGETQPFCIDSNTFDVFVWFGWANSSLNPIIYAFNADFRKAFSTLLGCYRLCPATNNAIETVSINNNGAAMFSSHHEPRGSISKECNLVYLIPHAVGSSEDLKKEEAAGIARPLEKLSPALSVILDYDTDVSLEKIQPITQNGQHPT
D1 ag – human D1 receptor agonism; P21728; HEK293 T-REx D1 cells, calcium flux, agonist mode; activation, % at 2 µM; actives 1% (n = 360,000); AID 504660; in the data active = activation above about 30%; note: 0% is about no effect
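Tetracycline-induced HEK293 TREx D1 cells, force-coupled to calcium signalling, were dye-loaded with a no-wash calcium kit. Compound was pin-added after a 10 s baseline. Fluorescence was read kinetically at 1 cycle/s for 180 s, with calcium rises flagged as agonism.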
D1 antag – blocks dopamine activation of the human D1 receptor | P21728 | HEK293 TREx D1 cells, calcium flux, dopamine EC80; active compounds read low | activity change, negative = inhibition, % at 10 µM | actives 3.2% (n = 360,000) | AID 504652; in the data active = activity change below about -30%; note: % is set by controls: 0 for no effect and ±100 for the full control effect
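Antagonism measured as reduced calcium response to an EC80 dopamine addition following 180 s compound pre-read; cells were inducible HEK293 Trex D1 plated overnight at 30 C, read kinetically at 1 cycle/sec.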
Starred values were filed as active, the others as inactive; ? = inconclusive; . = no result given; ! = not confirmed by another sample.

SMILES	D3 antag	DRD3 agonist	D1 PAM	D1 ag	D1 antag
CCOC(=O)c1cc2c(=O)n3ccccc3nc2n(CCCOC)c1=NC(=O)c1cc2ccccc2o1	.	4.5	-0.1	-0.3	6.9
CCCCOc1cccc(NC(=O)c2cccc(C(=O)Nc3cccc(OCCCC)c3)c2)c1	.	3.9	0.3	4.7	7.7
COc1ccc(OC)c2sc(N(CCCN(C)C)C(=O)CCS(=O)(=O)c3ccccc3)nc12	-15.6	-19.3	1.6	4.0	6.5
Cc1nc2scc(-c3ccc(C(C)(C)C)cc3)c2c(=O)n1N	54.7	30.5*	-2.2	14.5	-24.5
Cc1cc(C)n2nc(CNC(=O)c3cccc(Cl)c3)nc2n1	.	-8.5	-3.0	-0.4	2.0
CCCS(=O)(=O)Nc1cc2c(cc1NCc1ccccc1)n(C)c(=O)n2C	.	2.4	2.0	-0.3	-4.5
COc1ccccc1NC(=O)CSc1nc(O)c(C/C=C/c2ccccc2)c(=O)[nH]1	.	-3.4	-1.1	0.7	-4.6
Cc1c(C(=O)Nc2nc(-c3ccc(F)cc3)ns2)oc2ccc(Cl)cc12	.	-4.2	0.6	-1.2	3.7
Cc1ccc(CNc2ccc(S(=O)(=O)N3CCOCC3)cc2[N+](=O)[O-])cc1	-6.2	-3.9	1.9	5.5	-56.6*
S=C(Nc1ccc(Cl)cc1)NC1CC2CCC(C1)N2Cc1ccccc1 (configuration not stated)	-76.0*	-14.2	8.4	52.0*	-42.7*
COc1c(Br)cc(Br)cc1/C=N/NC(=O)c1ccncc1	-79.9*	-8.9	-7.8	-1.1	4.3
Cc1ccc(COC(=O)c2nn(-c3ccccc3)nc2N)cc1	15.1	-2.5	-4.8	3.9	13.7
CC1CN(C(=S)Nc2ccccc2C(F)(F)F)CC(C)O1 (configuration not stated)	0.5	3.4	-0.8	1.6	-33.7*
CSc1ncc(C(=O)Nc2ccccc2C(F)(F)F)c(-c2ccccc2)n1	.	-15.3	2.2	4.6	7.3
CN(Cc1ccccc1)CC(O)COc1ccc(CNCCCOc2cccnc2)cc1 (configuration not stated)	?	-11.5	-9.0	8.6	-9.5
O=C(CCC(=O)N/N=C/c1cc(Cl)cc(Cl)c1O)NCc1ccccc1	-53.7*	-7.3	5.5	1.3	-7.6
CCCCOC(=O)c1ccccc1N1C(=O)C2C3CCC(C3)C2C1=O (configuration not stated)	-6.4	3.9	-12.4	4.9	-32.3*
CC(C)[C@H](NS(=O)(=O)c1ccc2c(c1)OCCO2)C(=O)OCC(=O)Nc1ccccc1Cl	-9.2	1.1	-6.2	5.0	-9.9
CCCc1cc(=O)oc2cc(C)c3c(-c4ccccc4)coc3c12	.	-1.8	-0.1	2.2	4.7
O=C(CNC(=S)N(Cc1ccccc1F)C1CCCCC1)NCC1CCCO1 (configuration not stated)	-24.1	-2.7	-1.3	2.9	-45.5*
O=C(Nc1ccc(F)c(Cl)c1)N1CC=C(c2c[nH]c3ccccc23)CC1	.	1.7	-2.6	1.5	-6.5
CCN1CCc2c(sc(NC(=O)c3ccc(S(=O)(=O)N(CC)c4ccccc4)cc3)c2C(N)=O)C1	-15.3	-2.9	-4.1	147.7*	-20.5
CCCN1CCN(CCNC(=O)Nc2ccc(OC)cc2OC)CC1	.	-8.9	2.1	-0.1	3.4
Cc1ccc(NC(=O)CSc2nc(-c3cccs3)nc3cc(=O)[nH]n23)cc1	.	10.9	2.5	0.7	-10.8
CCOc1ccc2c(c1)-c1c(ssc1=S)C(C)(C)N2C	-51.8*	-0.5	3.2	-0.1	-2.7
SMILES	D3 antag	DRD3 agonist	D1 PAM	D1 ag	D1 antag
COc1ccc(C2/C=C\CN(S(=O)(=O)/C=C/c3ccccc3)CC(=O)N2Cc2ccc(F)cc2)cc1 (configuration not stated)	-20.1	-11.3	-4.5	16.3	-35.5*
COc1ccc(S(=O)(=O)N2CCC(n3c(C)nc4cccnc43)CC2)cc1Cl	.	-9.4	-4.0	15.2	-33.7*
CCc1nc2ccc(C(=O)NCCCN3CCCC3=O)cn2c1N(CC)C(=O)NCCc1ccccc1	8.7	0.5	.	.	.
Cn1c(=O)c(N)c2c3c(c(Br)ccc31)C(=O)c1ccccc1-2	15.8	6.0	-5.2	72.7*	-8.9
COc1ccc(CNC(=O)CCC(=O)N2CCSc3ccccc32)cc1	.	-15.4	-3.9	2.6	11.2
CCOc1cc(/C=N/n2c(C)nc3sc(C)c(C)c3c2=O)ccc1O	2.2	2.8	1.1	-0.5	-7.2
CCOc1ccc(OCc2ccc(C(=O)N/N=C(\C)c3ccccn3)cc2)cc1	-80.5*	-26.3	-1.6	10.9	-12.5
CN1CCN(S(=O)C23CC4CC(CC(C4)C2)C3)CC1 (configuration not stated)	-88.5*	-15.7	-3.0	1.8	-2.7
COc1ccc(C(=O)NNC2=Nc3cccc4cccc2c34)cc1	-68.0*	-11.7	-3.5	4.5	-0.5
Cc1ccc(C)c(N2CCN(C(=O)C(CC(C)C)NS(=O)(=O)c3ccc4nc(C)sc4c3)CC2)c1 (configuration not stated)	.	2.1	-0.3	5.8	-2.2
COc1cc(C[C@@H]2C(=O)OC[C@H]2Cc2ccc(OC)c(OC)c2)ccc1O	43.8	18.5	-3.1	5.5	-7.9
O=C(Cc1cc(=O)[nH][nH]1)N/N=C/C(Cl)=C/c1ccccc1	-10.7	5.5	1.9	31.2*!	0.8
c1ccc(N2OCC3Cn4c(nc5ccccc54)C32)cc1 (configuration not stated)	?	19.0	-3.3	5.0	-36.1*
Cc1ccc(NC(=O)CN(CCc2ccccc2)S(=O)(=O)c2ccccc2)c(C)c1	.	-15.2	-2.2	5.8	-11.8
NNc1nc(Nc2ccccc2)nc(Nc2ccccc2)n1	-52.1*	-23.6	-4.8	0.4	-30.5*
CCOC(=O)C1CCCN(CC(=O)Nc2c(C(=O)OC)[nH]c3ccc(Br)cc23)C1 (configuration not stated)	-51.4*	-15.3	-4.0	2.3	-4.7
CCCn1c(=N)n(CC(O)COc2cccc(C)c2)c2ccccc21 (configuration not stated)	32.2	1.4	-2.6	44.2*	-10.6
OC[C@H]1O[C@@](CO)(O[C@H]2O[C@H](CO)[C@@H](O)[C@H](O)[C@H]2O)[C@@H](O)[C@@H]1O	.	6.5	.	.	.
Cc1[nH]c2ccccc2c1-c1nc2ccccc2[nH]1	4.6	2.7	-12.2	13.6	-77.0*
Cc1ccc(CCNC(=O)c2cn(C)c3ccc(S(=O)(=O)N(C)C4CCCCC4)cc3c2=O)cc1	.	3.8	8.2	-0.9	1.7
CC1CCN(CCOCCOc2ccccc2Br)CC1	-61.3*	-20.8	-3.0	5.2	-47.9*
O=[N+]([O-])c1cc(Cl)cc(/C=N/Nc2nc3ccccc3s2)c1O	-60.2*	-17.5	-7.8	-1.2	-49.5*
Cc1cc(C)cc(N(CC(=O)NC2CCCCC2)C(=O)CCC(=O)Nc2cc(C)ccn2)c1	24.1	-8.3	-4.7	3.0	-8.4
Cc1ccn2c(Nc3ccc4c(c3)OCCO4)c(-c3ccc(C)o3)nc2c1	.	1.4	2.7	-2.7	-3.9
Cc1ccc(S(=O)(=O)N2CCN(C(=O)CN3CCOCC3)C2C(C)C)cc1 (configuration not stated)	-5.0	-3.0	-8.0	2.6	-1.6
O=C(O/N=C(/c1ccccc1)c1ccncc1)c1cccc(F)c1	4.8	0.7	-14.5	2.0	-59.4*
